Results as given in PubChem BioAssay AID686978 (National Center for Advancing Translational Sciences (NCATS), 2013).
Out of some 420,000 compounds screened, about 64,000 (15%) were called active. Roughly 27% stayed inconclusive and do not appear here. A selection follows. A number with no mark means an inactive call. Calls come from the whole dose curve; as a rule, active = well fitted inhibition curve with a large enough effect; inconclusive = small, poorly fitted or top-dose-only effect; inactive = flat fitted curve, though single readings scatter.

experiment: qHTS for Inhibitors of human tyrosyl-DNA phosphodiesterase 1 (TDP1): qHTS in cells in absence of CPT; settings: DT40 Tdp1-/- hTDP1 cells, no CPT, ATP luminescence, 48 h; activity change, negative = growth inhibition: at 46.2 µM (top of the series); note: nearly all actives have a fitted effect of over 55% in size
From the text: Human tyrosyl-DNA phosphodiesterase 1 (TDP1) is a novel repair gene, and we propose to use it as a new target for anticancer drug development. TDP1 is not an essential protein, but under treatment with topoisomerase I poison (camptothecin: CPT), TDP1 works as a critical factor for cell survival. To directly identify novel TDP1 inhibitors active in a cellular environment, we have knocked-out the Tdp1 gene in chicken DT40 cells (Tdp1-/-) and generated a complemented counterpart cells that contains a stable transfection of the human TDP1 gene (Tdp1-/-;hTDP1 cells). For the primary screen, Tdp1-/-;hTDP1 cells will be exposed to small molecules in the presence or absence of CPT, and their growth kinetics will be evaluated after 48 hours by measuring ATP activity. […] The hit compounds will then be evaluated in the presence or absence of CPT using Tdp1-/- cells. […] In tertiary assays, biochemical gel-based assays will be used to assess whether the hit compounds specifically target TDP1.
To this end, we have screened this cell line against the MLSMR in two primary screens. In one screen we add CPT and in the other we screen in the absence of CPT; this AID represents the screen where CPT was absent.
NIH Chemical Genomics Center [NCGC]
NIH Molecular Libraries Probe Centers Network [MLPCN]
Assay Submitter (PI): Yves Pommier, NCI
DT40-hTDP1 cells without 20 nM Camptothecin (add 20 microL of DMSO in 1 L of cell culture medium) were dispensed at 400 cells/5microL/well in tissue culture treated 1536-well white wall/solid bottom assay plates (Greiner Bio-One North America, NC, U.S.A.) using a Multidrop Combi 8 channel dispenser (Thermo Fisher, Waltham, MA, USA). 23 nL compounds and controls were transferred using the pin tool (Kalypsys, San Diego, CA, USA) to the assay plates. The assay plates were then incubated at 37 masculineC for a minimum 48 hr. Three microL of Cell Titer Glo solution was added to the plates and incubated at RT in dark for 30 min. Luminescence was read using ViewLux (Perkin Elmer) with 1 sec exposure slow speed, high gain and 2x binning.
% is set by controls: 0 for no effect and ±100 for the full control effect; potency is the fitted concentration of half-maximal effect.

SMILES	activity change, negative = growth inhibition [%]	Potency
Fc1ccc(N2CCN(Cc3cnc(Oc4ccc(Br)cc4)s3)CC2)cc1	-18.2	
Cc1cc(-n2nc(C)cc2C)n2nc(C)c(-c3ccccc3)c2n1	-1.3	
COc1ccccc1CNC(=O)COC(=O)c1cccs1	-1.27	
COc1ccc(C2=NS(=O)(=O)N(C)C(C(=O)NC(C)c3ccccc3)=C2)cc1 (centres undefined)	-30.1	
CCOC(=O)c1ccc(NC(=S)N2CCCC2)cc1	0.979	
COC(=O)CN1C(=O)C(O)=C(C(C)=O)C1c1ccc([N+](=O)[O-])cc1 (centres undefined)	-5.52	
CC(=O)c1sc2nc(SCC(=O)N3CCCCC3)[nH]c(=O)c2c1C	-1.59	
CSc1ncccc1C(=O)NCC(c1ccco1)N1CCCCC1 (centres undefined)	-2.23	
COC(=O)COc1cccc2c(=O)n(CC(=O)NCCc3ccc(OC)c(OC)c3)ccc12	-6.18	
Cc1ccc(-n2cc3ccc([N+](=O)[O-])cc3n2)cc1		16.4 µM (active)
COc1ccc(/C=C/CN2CCN(Cc3ccc(C)cc3)C(CCO)C2)cc1 (centres undefined)	-11.8	
COc1ccc([N+](=O)[O-])cc1-c1nc2ccccc2nc1-c1ccccc1	-35.9	
O=C(c1cccnc1NCc1ccccc1)N1CCOCC1	-11.3	
O=C(Cn1c(=O)nc(-c2ccccc2)c2cc(Cl)ccc21)NCc1ccc(Cl)cc1		23.1 µM (active)
Cc1c(NC(=O)Nc2cccc([N+](=O)[O-])c2)c(=O)n(-c2ccccc2)n1C	-13.3	
CC(C)C[C@H](NC(=O)C1CC(=O)N(c2ccc3c(c2)OCCO3)C1)C(=O)NC1CCCC1 (some centres undefined)	7.04	
CC(C)CC(=O)N=C1SC2CS(=O)(=O)CC2N1CCc1ccccc1 (centres undefined)	-18.7	
COCCOC(=O)C1=C(C)NC(=O)CC1c1cc2c(cc1Br)OCO2 (centres undefined)	-12.9	
CCCCN(C(=O)CSCC(=O)Nc1ccc(OC)cc1)c1c(N)n(CCC)c(=O)[nH]c1=O	-4.94	
CC(=O)c1c(C)[nH]c(=S)c(C#N)c1-c1ccc(F)cc1	8.94	
CC(C)N(Cc1nc(-c2ccc3c(c2)OCO3)no1)CC1CCC(=O)N1 (centres undefined)	8.55	
O=C(Nc1ccccc1)Nc1nc2ccccc2s1	-2.58	
O=S(=O)(Nc1ccc2cn[nH]c2c1)c1ccccc1	-22.4	

SMILES	activity change, negative = growth inhibition [%]	Potency
Cc1nn(-c2ccccc2)nc1C(=O)OCC(=O)N1CCCCC1C (centres undefined)	-5.31	
O=C(CCNC(=O)c1ccc([N+](=O)[O-])cc1)NC1CCCCC1	-20.3	
O=C(Nc1cccc(S(=O)(=O)NC2=NCCC2)c1)c1ccc(F)cc1F	-20.4	
O=C(CNC1CCCCC1)NCC1(c2ccccc2)CCCC1		23.1 µM (active)
CC(C)(C)OC(=O)NC(Cc1ccccc1)C(=O)NC(CSC1CCCCO1)C(=O)NN (centres undefined)	0.0689	
COC(=O)CCCCC1=CCC2C(=O)C=C(O)C2C1 (centres undefined)	4.57	
CSc1nc2ccc(S(=O)(=O)N3CCc4ccccc43)cc2s1		23.1 µM (active)
COc1cc(OC)c(C(=O)N2CCCC2)cc1OC	-2.13	
CCN(CC)S(=O)(=O)c1cc(C(=O)Nc2ccccn2)ccc1C	-24.1	
O=C(CSc1ccc(-c2ccc(-n3cccn3)cc2)nn1)Nc1ccc([N+](=O)[O-])cc1	-3.72	
CCOC(=O)CSC1=N/C(=C/c2ccc(-n3cncn3)cc2)C(=O)N1C(C)=O		11.6 µM (active)
COc1cccc(-c2nc(S(=O)(=O)c3ccc(C)cc3)c(NCc3ccccc3)o2)c1		18.4 µM (active)
COC(C[C@@H](O)C[C@@H](O)[C@H](C)OCc1ccccc1)OC	-4.64	
Cc1csc(CN(C)C(=O)CC2C(=O)NCCN2CC(C)(C)C)n1 (centres undefined)	10.7	
COC(=O)c1ccc(NC(=O)CSc2nc(N)c(NC(=O)c3ccc(Br)o3)c(=O)[nH]2)cc1	3.08	
CC(=O)Nc1ccccc1-c1nc(CNC(=O)c2ccc(Cl)cc2)c(C)o1	-24.1	
CCCCc1ccc(S(N)(=O)=O)cc1	4.03	
CSc1ccc(Cl)c(C(=O)OCC(=O)N2CC(C)OC(C)C2)c1 (centres undefined)	7.32	
N#Cc1ccc(-c2ccc(F)cc2)nc1Sc1ccccc1	-5.02	
CCOC(=O)Cc1cc(=O)[nH]c(/N=C(\N)Nc2ccc(OC)cc2)n1	-6.58	
COCOCCn1cc(CN2CCS(=O)(=O)N(Cc3ccc(-c4ccc(OC)cc4)cc3)C(CC(C)C)C2=O)nn1 (centres undefined)		10.3 µM (active)
CCNC(=O)NC(=O)C(C)OC(=O)C1CCN(S(=O)(=O)c2ccccc2F)CC1 (centres undefined)	-0.61	
CCn1c(SCC(=O)NCc2ccco2)nnc1-c1ccc(N)cc1	-25.1	

SMILES	activity change, negative = growth inhibition [%]	Potency
CCC(C)Sc1nc2c(c(=O)[nH]c(=O)n2C)n1CC(O)COc1cccc2ccccc12 (centres undefined)		29.1 µM (active)
Cc1[nH]nc(SCC(=O)NCC(C)C)c1[N+](=O)[O-]	-4.36	
COc1ccc(CCN2C(=O)c3[nH]nc(-c4ccccc4O)c3C2c2ccc(C)cc2)cc1OC (centres undefined)		18.4 µM (active)
O=C(COC(=O)/C=C/c1ccc2c(c1)OCO2)NC1CCS(=O)(=O)C1 (centres undefined)	14.5	
CC(Oc1ccccc1)C(=O)Nc1oc(-c2ccco2)c(-c2ccco2)c1C#N (centres undefined)	-2.75	
CC(C)[C@@H]1NC(=O)c2cc([N+](=O)[O-])cc(I)c2NCCC[C@@H](C(=O)NC(CC(=O)O)C(N)=O)NC(=O)[C@H](CO)NC1=O (some centres undefined)	5.19	
CC(=O)c1ccc(NC(=O)c2ccc3c(Cl)c4c(nc3c2)CCCC4)cc1		18.4 µM (active)
Cn1c(CSCC(=O)Nc2ccccc2)nnc1SCc1ccccc1	-16.4	
CCCOc1ccc(-c2cccc(NS(=O)(=O)c3ccccc3)c2)nn1		23.1 µM (active)
CC(C)(C)Oc1ncc(Br)c(OC(C)(C)C)n1	-2.08	
Cc1c(C(=O)N/N=C/c2ccccc2)[nH]c2c([N+](=O)[O-])cccc12		0.92 µM (active)
COc1cccc(N2CC(NS(=O)(=O)c3cccs3)CC2=O)c1 (centres undefined)	-5.55	
COc1cccc(OC)c1C(=O)Nc1ccc(N2CCCCC2)cc1	-2.14	
COc1ccc(OC)c(Cc2cnc3nc(N)nc(N)c3c2C)c1		0.164 µM (active)
Nc1nc2[nH]c(=O)c(=O)[nH]c2c(=O)[nH]1	15.7	
Cc1onc(-c2c(Cl)cccc2Cl)c1C(=O)c1c[nH]c(C(=O)NC2CC2)c1	-17.8	
O=C(CC(c1ccccc1)c1cc(Cl)ccc1O)NCCN1CCOCC1 (centres undefined)	-25.3	
CCC(=O)N1CCc2cc(Br)cc(S(=O)(=O)CCC(=O)NCc3ccccc3OC)c21	-6.88	
CC(C)NS(=O)(=O)c1ccc(NC(=O)c2cccnc2)cc1	-17.9	
Cc1ccc(-c2onc(C)c2C)cc1S(=O)(=O)Nc1ccccn1	-25.3	
CCOC(=O)Cc1csc(NC(=O)C(C)(C)C)n1	-20.3	
O=S(=O)(Cc1ccccc1)c1nc2ccccc2n1Cc1ccccn1	-1.39	
CC(=O)N1CCCc2cc(S(=O)(=O)N3CCC(C(=O)NC4CCCCC4)CC3)ccc21	-0.0784	
